Assay outcomes deposited in PubChem by The Scripps Research Institute Molecular Screening Center.
PPARg SRC-1 ag: PPARgamma-driven SRC-1 recruitment agonism | hit rate 0.41% among 200,000 | PPARgamma-SRC-1 coactivator recruitment biochemical assay | activation, % at 8 µM | P37231 | AID 631; in the data active = activation above about 19%;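 note: 0% = DMSO and 100% = reference agonist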
TR-FRET SRC-2 ct: TR-FRET artefact, counter-screen to PPARgamma/SRC-2 agonist assay | hit rate 0.4% among 200,000 | active compounds read high | TR-FRET ratio at 8 µM
SRC3 TRFRET art: TR-FRET artefact, counter-screen to PPARgamma/SRC-3 agonist assay; AID 1048; TR-FRET ratio at 8 µM; hit rate 0.39% among 99,000; PPARgamma/SRC-3 format; active compounds read high
PPARg SRC3 recr: promotes SRC-3 coactivator recruitment by human PPARgamma; P37231; biochemical PPARgamma/SRC-3 coactivator recruitment assay; activation, % at 8 µM; hit rate 0.26% among 200,000; AID 731; in the data active = activation above about 23%;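 note: 0% = DMSO and 100% = reference agonist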
PPARg SRC2 recr: promotes SRC-2 coactivator recruitment by human PPARgamma | P37231 | PPARgamma LBD-SRC-2 recruitment, biochemical | activation, % at 8 µM | hit rate 0.34% among 200,000; in the data active = activation above about 22%;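 note: 0% = vehicle and 100% = reference agonist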
SRC1 TRFRET art: TR-FRET artefact, counter-screen to PPARgamma/SRC-1 agonist assay; TR-FRET detection artefact counter-screen, emission ratio; active compounds read high; TR-FRET ratio at 8 µM; hit rate 0.34% among 99,000; in the data active = TR-FRET ratio above about 2300
PPARg SRC2 conf: confirmation of agonists of SRC-2 recruitment by human PPARgamma; biochemical SRC-2 recruitment by PPARgamma; hit rate 52% among 790; AID 1297; shares compounds with PPARg SRC3 recr; activation, % at 8 µM; in the data active = activation above about 22%;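 note: 0% = vehicle alone and 100% = reference agonist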
PPARg SRC1 conf: human PPARgamma SRC-1 recruitment agonism, confirmation | shares compounds with PPARg SRC3 recr | PPARgamma–SRC-1 coactivator recruitment biochemical assay | activation, % at 8 µM | hit rate 43% among 790; in the data active = activation above about 20%;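 note: 0% = vehicle wells and 100% = reference agonist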
PPARg SRC3 ag: confirmation of agonists of SRC-3 recruitment by human PPARgamma. hit rate 29% among 790. AID 1301. shares compounds with PPARg SRC3 recr. activation, % at 8 µM. biochemical PPARgamma-SRC-3 coactivator recruitment, agonist mode; in the data active = activation above about 24%;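 note: 0% = vehicle wells and 100% = reference agonist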
Numbers without * were called inactive; nt = no result given. A selection: hits, their analogues and other compounds. The true share with any hit is near 0.9%. Cut-off read from the data, not from the text of the source, unless noted: active = TR-FRET ratio above about 2000; inactive = the rest.

SMILES	PPARg SRC-1 ag	TR-FRET SRC-2 ct	SRC3 TRFRET art	PPARg SRC3 recr	PPARg SRC2 recr	SRC1 TRFRET art	others
COc1ccc(NP(=O)(Oc2ccccc2OC)Oc2ccccc2OC)cc1	16	1429	1523	27*	5	1612	PPARg SRC2 conf=11;PPARg SRC1 conf=25*;PPARg SRC3 ag=20
COc1ccc(-c2cc(=NCCC(=O)O)c3cc(C)ccc3o2)cc1	-2	1337	1485	-5	-10	1700
O=C(CSc1ccccc1)N1CCC2(CC1)OCCO2	0	1402	nt	12	1	nt
O=C(N/N=C/c1c(O)n(CCc2ccccc2)c(=O)[nH]c1=O)c1ccncc1	-1	2004*	1522	10	8	1769
CC(C(=O)Nc1ccc(Br)cc1C(=O)c1ccccc1)N1CCOCC1 (stereo not drawn)	-3	1368	nt	1	-3	nt
CCCC(=O)Nc1ccc(N2CCN(CC)CC2)c(Cl)c1	2	1565	nt	-4	1	nt
COC(=O)c1c(N)n(Cc2ccc(OC)cc2)c2nc3ccccc3nc12	20	1618	1451	2	2	2577*
CN(C)c1ccc(/C=C/C=C2/C(=O)NC(=O)N(c3ccccc3)C2=O)cc1	49*	2441*	2895*	50*	29*	2995*	PPARg SRC2 conf=70*;PPARg SRC1 conf=47*;PPARg SRC3 ag=47*
COc1ccc(-c2cc(=Nc3ccccc3)c3cc(C)ccc3o2)cc1	15	1332	1387	-6	3	2615*
Cn1c(=O)n(CC(=O)N2CCC3(CC2)OCCO3)c(=O)c2ccccc21	-3	1560	1562	-2	4	1688
